Measured values as given in PubChem BioAssay (NCATS).
Results filed as inconclusive are left out. Calls of active or inactive are those of the source. Calls come from the whole dose curve; as a rule, active = well fitted cell-killing curve with a large enough effect; inconclusive = small, poorly fitted or top-dose-only effect, or effect the other way; inactive = flat fitted curve, though single readings scatter.

Key:
Assay in all cases: Primary qHTS to identify gynecologic anti-cancer compounds using libraries of approved drugs and bioactive compounds (AID 1345084); note: nearly all actives have a fitted effect of over 55% in size
CAOV3 = details: Gynecologic cancer cell panel viability, ATPlite luminescence, 48 h; series mostly up to 57.5 µM
Outline: (§1)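 Cytotoxicity screen measuring ATP content by luciferase luminescence. Each compound is applied at five concentrations for 48 h at 37 C with 5% CO2.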

CASKI = details: Gynecologic cancer cell panel viability, ATPlite luminescence, 48 h; series mostly up to 57.5 µM
Outline: as §1

Es-2 = details: Gynecologic cancer cell panel viability, ATPlite luminescence, 48 h; series mostly up to 57.5 µM
Outline: as §1

HeLa = details: Gynecologic cancer cell panel viability, ATPlite luminescence, 48 h; series mostly up to 57.5 µM
Outline: as §1

Hek293T = details: Gynecologic cancer cell panel viability, ATPlite luminescence, 48 h, control line for the selectivity index; series mostly up to 57.5 µM
Outline: as §1

JEG-3 = details: Gynecologic cancer cell panel viability, ATPlite luminescence, 48 h; series mostly up to 57.5 µM
Outline: as §1

OV90 = details: Gynecologic cancer cell panel viability, ATPlite luminescence, 48 h; series mostly up to 57.5 µM
Outline: as §1

PA-1 = details: Gynecologic cancer cell panel viability, ATPlite luminescence, 48 h; series mostly up to 57.5 µM
Outline: as §1

SKOV3 = details: Gynecologic cancer cell panel viability, ATPlite luminescence, 48 h; series mostly up to 57.5 µM
Outline: as §1

Tov-21-G = details: Gynecologic cancer cell panel viability, ATPlite luminescence, 48 h; series mostly up to 57.5 µM
Outline: as §1

Tov112D = details: Gynecologic cancer cell panel viability, ATPlite luminescence, 48 h; series mostly up to 57.5 µM
Outline: as §1
% is set by controls: 0 for no effect and ±100 for the full control effect.

COc1c(OC2OC(CO)C(O)C(O)C2O)ccc(O)c1C(=O)OCc1ccccc1O[C@@H]1O[C@H](CO)[C@@H](O)[C@H](O)[C@H]1O (stereo partly specified)
inactive: Potency (CAOV3) | Potency (CASKI) | Potency (Es-2) | Potency (HeLa) | Potency (Hek293T) | Potency (JEG-3) | Potency (OV90) | Potency (PA-1) | Potency (SKOV3) | Potency (Tov-21-G) | Potency (Tov112D)

C[C@H]1CN(C[C@H](Cc2ccccc2)C(=O)NCC(=O)O)CC[C@@]1(C)c1cccc(O)c1
inactive: Potency (CAOV3) | Potency (CASKI) | Potency (Es-2) | Potency (HeLa) | Potency (Hek293T) | Potency (JEG-3) | Potency (OV90) | Potency (PA-1) | Potency (SKOV3) | Potency (Tov-21-G) | Potency (Tov112D)

CC(/C=C/C1(O)C(C)(C)CC(O)CC1(C)O)OC1OC(CO)C(O)C(O)C1O (stereo unspecified)
inactive: Potency (CAOV3) | Potency (CASKI) | Potency (Es-2) | Potency (HeLa) | Potency (Hek293T) | Potency (JEG-3) | Potency (OV90) | Potency (PA-1) | Potency (SKOV3) | Potency (Tov-21-G) | Potency (Tov112D)

CC(C)(O)C1=CCC23COC(C2)C(O)(C(=O)O)CCC13 (stereo unspecified)
inactive: Potency (CAOV3) | Potency (CASKI) | Potency (Es-2) | Potency (HeLa) | Potency (Hek293T) | Potency (JEG-3) | Potency (OV90) | Potency (PA-1) | Potency (SKOV3) | Potency (Tov-21-G) | Potency (Tov112D)

CC1(C)NC2N(C1=O)c1ccccc1C2(O)CC(C(=O)O)n1cnc2ccccc2c1=O (stereo unspecified)
inactive: Potency (CAOV3) | Potency (CASKI) | Potency (Es-2) | Potency (HeLa) | Potency (Hek293T) | Potency (JEG-3) | Potency (OV90) | Potency (PA-1) | Potency (SKOV3) | Potency (Tov-21-G) | Potency (Tov112D)

Cc1[nH]cnc1C1CCN(c2nc3cccc4c3n2CCC4=O)CC1
inactive: Potency (CAOV3) | Potency (CASKI) | Potency (Es-2) | Potency (HeLa) | Potency (Hek293T) | Potency (JEG-3) | Potency (OV90) | Potency (PA-1) | Potency (SKOV3) | Potency (Tov-21-G) | Potency (Tov112D)

C=CC1(C)C=C2C(=O)CC3C(C)(C)CCCC3(C(=O)O)C2(O)CC1 (stereo unspecified)
inactive: Potency (CAOV3) | Potency (CASKI) | Potency (Es-2) | Potency (HeLa) | Potency (Hek293T) | Potency (JEG-3) | Potency (OV90) | Potency (PA-1) | Potency (SKOV3) | Potency (Tov-21-G) | Potency (Tov112D)

Cc1ccc2c(c1)C=Cc1cc(C)ccc1C2c1cn(Cc2ccc(C(=O)Nc3nn[nH]n3)o2)c(=O)[nH]c1=S
inactive: Potency (CAOV3) | Potency (CASKI) | Potency (Es-2) | Potency (HeLa) | Potency (Hek293T) | Potency (JEG-3) | Potency (OV90) | Potency (PA-1) | Potency (SKOV3) | Potency (Tov-21-G) | Potency (Tov112D)

CC(O)C(O)/C=C/C=C/C(=O)O[C@@H]1C=C2COC(=O)[C@]2(O)[C@@]2(C)CCCC(C)(C)C12 (stereo partly specified)
inactive: Potency (CAOV3) | Potency (CASKI) | Potency (Es-2) | Potency (HeLa) | Potency (Hek293T) | Potency (JEG-3) | Potency (OV90) | Potency (PA-1) | Potency (SKOV3) | Potency (Tov-21-G) | Potency (Tov112D)

COCCCNCC1COc2ccccc2O1 (stereo unspecified)
inactive: Potency (CAOV3) | Potency (CASKI) | Potency (Es-2) | Potency (HeLa) | Potency (Hek293T) | Potency (JEG-3) | Potency (OV90) | Potency (PA-1) | Potency (SKOV3) | Potency (Tov-21-G) | Potency (Tov112D)

C=C(C)[C@@H](C)[C@H]1O[C@]23C[C@]4(CO2)C(CCC2[C@@]5(C)CC[C@H](O[C@@H]6OC[C@H](O)[C@H](O[C@@H]7O[C@H](CO)[C@@H](O)[C@H](O)[C@H]7O)[C@H]6O[C@@H]6O[C@@H](CO)[C@H](O)[C@H]6O)C(C)(C)C5CC[C@]24C)C3[C@@](C)(O)[C@@H]1OC(C)=O (stereo partly specified)
inactive: activity change, negative = cytotoxicity (CAOV3) 12.4% [at 11.6 µM] | activity change, negative = cytotoxicity (CASKI) -5.16% [at 11.6 µM] | activity change, negative = cytotoxicity (Es-2) 4.13% [at 11.6 µM] | activity change, negative = cytotoxicity (HeLa) -18.1% [at 11.6 µM] | activity change, negative = cytotoxicity (Hek293T) -2.35% [at 11.6 µM] | activity change, negative = cytotoxicity (JEG-3) 10.2% [at 11.6 µM] | activity change, negative = cytotoxicity (OV90) 2.63% [at 11.6 µM] | activity change, negative = cytotoxicity (PA-1) 20.8% [at 11.6 µM] | activity change, negative = cytotoxicity (SKOV3) 6.78% [at 11.6 µM] | activity change, negative = cytotoxicity (Tov-21-G) 0.172% [at 11.6 µM] | activity change, negative = cytotoxicity (Tov112D) 3.31% [at 11.6 µM]

OC[C@H]1O[C@@H](Oc2cc(O)cc(-c3cc4ccc(O)cc4o3)c2)[C@H](O)[C@@H](O)[C@@H]1O
inactive: Potency (CAOV3) | Potency (CASKI) | Potency (Es-2) | Potency (HeLa) | Potency (Hek293T) | Potency (JEG-3) | Potency (OV90) | Potency (PA-1) | Potency (SKOV3) | Potency (Tov-21-G) | Potency (Tov112D)

CC(=O)N[C@H]1CCN(c2ccc(C3=NOC(CN[S+](=O)([O-])C(C)C)C3)cc2F)C1 (stereo partly specified)
inactive: Potency (CAOV3) | Potency (CASKI) | Potency (Es-2) | Potency (HeLa) | Potency (Hek293T) | Potency (JEG-3) | Potency (OV90) | Potency (PA-1) | Potency (SKOV3) | Potency (Tov-21-G) | Potency (Tov112D)

CNC(=O)Nc1ccc(OC)c(NC(=O)NC(=O)c2cc(F)c(F)cc2Cl)c1
inactive: Potency (CAOV3) | Potency (CASKI) | Potency (Es-2) | Potency (HeLa) | Potency (Hek293T) | Potency (JEG-3) | Potency (OV90) | Potency (PA-1) | Potency (SKOV3) | Potency (Tov-21-G) | Potency (Tov112D)

C=CCc1ccc(O[C@@H]2O[C@H](CO[C@@H]3O[C@H](CO)[C@@H](O)[C@H](O)[C@H]3O)[C@@H](O)[C@H](O)[C@H]2O)c(O)c1
inactive: Potency (CAOV3) | Potency (CASKI) | Potency (Es-2) | Potency (HeLa) | Potency (Hek293T) | Potency (JEG-3) | Potency (OV90) | Potency (PA-1) | Potency (SKOV3) | Potency (Tov-21-G) | Potency (Tov112D)

CC1CCC2C(C)(C)CC(C)(CO)C2(O)C1C(=O)O (stereo unspecified)
inactive: Potency (CAOV3) | Potency (CASKI) | Potency (Es-2) | Potency (HeLa) | Potency (Hek293T) | Potency (JEG-3) | Potency (OV90) | Potency (PA-1) | Potency (SKOV3) | Potency (Tov-21-G) | Potency (Tov112D)
